Compounds with a hit are over-represented: about 9.2% of the library has one in this group of screens.
ELG1 DNA repair: inhibitors of ELG1-dependent DNA repair in HEK293T cells; HEK293T ELG1-luciferase reporter, luminescence, 16 h; DNA damage induced by 5-fluorouridine; Potency, µM (doses to about 46.1 µM), for the others: at the highest dose activity change, negative = inhibition, most hits filed as inhibitors; 330,000 tested, 2.3% active; note: % is set by controls: 0 for no effect and ±100 for the full control effect; nearly all actives have a fitted effect of over 55% in size
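Cells (2,000 per well) received 5-fluorouridine plus test compound or DMSO and were incubated 16 hr at 37 °C, 5% CO2. Luciferase activity was read by luminescence 30 min after ONE-Glo addition; signal suppression marked inhibition of damage-induced ELG1 function.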
Rab9 prom act: activators of Rab9 promoter; Huh7 Rab9 promoter-luciferase reporter, luminescence, 24 h; Potency, µM (series often up to 9.22 µM), for the others: at the top dose activation, negative = inhibition, most hits filed as activators; 320,000 tested, 2.8% active; AID 485297; note: % of control where 0% means no effect; nearly all actives have a fitted effect of over 60% in size
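Using Huh7 cells stably transfected with Rab9 promoter–luciferase, compounds were incubated 24 h at 37 °C, 5% CO2; luciferase luminescence was read 10 min after reagent addition.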
ELG1 genotoxic: genotoxicity induction in ELG1-luciferase HEK293T cells; HEK293T ELG1-luciferase reporter, luminescence, 16 h; Potency, µM (series often up to 46 µM), for the others: at the top dose activity change, positive = activation, most hits filed as activators; 330,000 tested, 1.3% active; AID 504466; note: % of control where 0% means no effect; nearly all actives have a fitted effect of over 60% in size
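Cells (2,000/well) expressing the ELG1-luciferase fusion are dosed by pin tool and kept 16 hr at 37 °C, 5% CO2. Signal comes from ONE-Glo luciferase reagent after 30 min at room temperature.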
FLuc counter: firefly luciferase modulation, counter-screen for miR-21 project. P08659. purified FLuc, Km substrates, luminescence inhibition. Potency, µM (doses to about 57.5 µM), for inactives: top-dose activity change, negative = inhibition, usual class: inhibitors. 360,000 tested, 6.9% active. AID 588342;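 note: plate controls were vehicle for no effect and reference inhibitor for full effect; nearly all actives have a fitted effect of over 55% in size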
Target sequence (P08659 whole entry, looked up): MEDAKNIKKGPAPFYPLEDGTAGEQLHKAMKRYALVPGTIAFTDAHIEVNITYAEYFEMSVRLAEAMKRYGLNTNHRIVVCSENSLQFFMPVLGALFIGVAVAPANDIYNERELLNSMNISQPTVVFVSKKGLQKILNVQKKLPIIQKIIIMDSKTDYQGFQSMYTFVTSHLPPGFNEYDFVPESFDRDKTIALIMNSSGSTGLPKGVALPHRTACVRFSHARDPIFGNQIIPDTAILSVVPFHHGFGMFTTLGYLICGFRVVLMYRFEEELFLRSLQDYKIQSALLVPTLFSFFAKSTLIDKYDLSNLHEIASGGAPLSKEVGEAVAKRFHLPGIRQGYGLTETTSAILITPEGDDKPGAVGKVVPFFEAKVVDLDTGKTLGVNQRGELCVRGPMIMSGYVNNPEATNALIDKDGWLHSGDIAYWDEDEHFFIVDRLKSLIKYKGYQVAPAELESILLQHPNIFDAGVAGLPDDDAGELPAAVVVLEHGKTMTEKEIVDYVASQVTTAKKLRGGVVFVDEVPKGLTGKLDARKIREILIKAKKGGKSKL
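Purified P. pyralis luciferase, 10 nM final, with Km-level 10 uM D-luciferin and 10 uM ATP in 50 mM Tris acetate pH 7.5, 10 mM Mg acetate, 0.01% Tween-20, 0.05% BSA; 6-point qHTS titration about 60 µM downward; luminescence read.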
SMN2 splice up: SMN2 splice variant enhancement; Potency, µM (doses to about 46.1 µM), inactives show at the top dose activity change, positive = activation, usual class: activators; 210,000 tested, 2.8% active; HEK293 SMN2-luciferase splicing reporter, luminescence, 30-36 h; note: % of control where 0% means no effect; nearly all actives have a fitted effect of over 55% in size
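HEK293 cells carry an SMN2 […]–luciferase reporter in which exon 7 inclusion puts luciferase in frame. Cells were plated 10-12 h before compound addition, then incubated 30-36 h at 37C. ONE-Glo luminescence was read; sodium butyrate at 4.5 mM final served as control.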
NPC1 promoter act: NPC1 promoter activation; 320,000 tested, 2.4% active; AID 485313; Potency, µM (titrated, usually from 9.22 µM), inactives show at the top dose activation, actives largely listed as activators; Huh7 NPC1 promoter luciferase reporter, 24 h; note: % of control where 0% means no effect; nearly all actives have a fitted effect of over 60% in size
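Cells: Huh7 expressing luciferase under the NPC1 promoter, 1500/well. Seeded 2 h, compound added, incubated 24 h at 37 °C. Luciferase reagent, 10 min ambient, then luminescence.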
* hit, by the source's call; ? = inconclusive; . = not tested or not shown; [ ] = another dose, or the depositor's remark. Calls come from the whole dose curve; as a rule, active = well fitted curve in the direction sought with a large enough effect; inconclusive = small, poorly fitted or top-dose-only effect, or another doubt; inactive = no such curve, though single readings can be large; an effect the other way counts as inactive or inconclusive. Potency is the fitted concentration of half-maximal effect.

SMILES	ELG1 DNA repair	Rab9 prom act	ELG1 genotoxic	FLuc counter	SMN2 splice up	NPC1 promoter act
COc1ccc(-c2cn3nc(N4CCCC(C(=O)Nc5cc(C)cc(C)c5)C4)sc3n2)cc1 (stereo not given)	.	.	.	-19%	.	.
COc1cc(NC(=O)Nc2cccc3cccnc23)cc(OC)c1OC	-23%	7%	6%	19µM*	.	-2%
CC(=O)Nc1ccc(NC(=O)CSc2nc3c([nH]c4ccccc43)c(=O)n2-c2ccccc2F)cc1	16µM*	2%	0%	?	.	-3%
Cc1ccc(-c2cc(=O)c3cc(F)ccc3[nH]2)cc1	25%	16%	12%	27µM*	?	1%
CNC(=O)c1ccc(NC(=O)C2CCN(c3ncnc4sc(C)c(C)c34)CC2)cc1	9.2µM*	2%	-21%	1%	.	7%
COc1cc(/C=C2\C(=O)N(c3ccccc3)N=C2C)ccc1Oc1ccc([N+](=O)[O-])cc1[N+](=O)[O-]	?	4%	2%	?	-18%	0%
CC(=O)Nc1cc(-c2nc3ccccc3o2)ccc1Cl	?	?	?	17µM*	.	15%
Cn1c(=O)n(C)c2cc(NS(=O)(=O)c3ccc(F)cc3)c(NCc3ccccc3)cc21	.	.	.	17µM*	0.89µM*	.
CCOc1ccc(/C=C/c2nc3ccccc3n2S(=O)(=O)c2cccc(Cl)c2)cc1	.	.	.	0.95µM*	5µM*	.
CC(C)CC(=O)Nc1cccc(-c2cn3cccnc3n2)c1	.	.	.	24µM*	.	.
CCN(CC)CCn1c2ccccc2c2nc3ccccc3nc21	?	?	?	21µM*	.	?
Cc1ccc(OCC(=O)Nc2ccc(N3CCOCC3)cc2)c([N+](=O)[O-])n1	-25%	-4%	-2%	0%	-18%	-10%
CCOc1cc(NC(=S)NCC2CCCO2)c(OCC)cc1NC(=O)c1ccc(C)cc1 (stereo not given)	-6%	9%	-4%	-4%	2%	1%
CCOC(=O)C1=C(C)NC(C)=C(C(=O)OCC)C1C(=O)OCC(=O)NCc1ccco1	10µM*	.	-6%	.	.	.
CCOC(=O)CNC(=O)O[C@@H]1C(=O)c2cc(Br)ccc2O[C@H]1c1ccc2c(c1)OCO2	.	.	.	.	4%	.
CCOc1ccc(Nc2ccc([N+](=O)[O-])c3nonc23)cc1	?	4.5µM*	20%	12µM*	.	?
O=C(NC(=S)Nc1ccccn1)c1ccc([N+](=O)[O-])cc1	?	1µM*	?	5.4µM*	2.8µM*	2µM*
COc1cccc(CN2C(=O)c3ccccc3Sc3ccc(C(=O)NCc4ccccc4)cc32)c1	.	.	.	-2%	-2%	.
O=C(N/N=C/C(Br)=C/c1ccccc1)c1ccc([N+](=O)[O-])cc1	0%	0%	0%[9.26 µM]	2%	.	-1%
O=S1(=O)C=C(Sc2nc3cc(Cl)ccc3o2)c2ccccc21	21µM*	-73%	-22%	-18%	.	-25%
Cc1ccccc1OCC(=O)Nc1cccc(NC(=O)c2ccco2)c1	-24%	?	-5%	11µM*	-4%	-2%
CC(=O)Nc1ccc(NC(=O)C(C)c2cccc(C(=O)c3ccccc3)c2)cc1 (stereo not given)	-25%	-3%	-5%	-16%	-6%	1%
Cc1ccc(-n2nc3c(N4CCC(C(=O)NC5CCC(C)CC5)CC4)nnc(C)c3c2C)cc1 (stereo not given)	.	.	.	-5%	.	.
CCc1ccccc1NC(=O)C(CC)Sc1ncnc2c1sc1ccccc12 (stereo not given)	.	.	.	2%	.	.
O=C(N[C@@H](Cc1ccccc1)C(=O)OCc1ccccc1)c1nc[nH]c1C(=O)N1CCNCC1	18%	.	5%	.	.	.
SMILES	ELG1 DNA repair	Rab9 prom act	ELG1 genotoxic	FLuc counter	SMN2 splice up	NPC1 promoter act
COc1cccc(/C=N/NC(=S)NC2CC3CC2C2C=CCC32)c1O (stereo not given)	?	-2%	7%	5.4µM*	.	0%
O=C(Nc1ccc(N2CCN(C(=O)c3ccc(Cl)cc3)CC2)cc1)c1ccc(Br)o1	21µM*	-6%	-7%	-2%	-90%	7%
O=C(NCc1ccco1)c1ccccc1	-7%	0%	-5%	0%	.	0%
O=C(CN1C(=O)c2ccccc2S1(=O)=O)c1ccc(OC(F)F)cc1	12µM*	-21%	-12%	12µM*	.	-18%
CN1C2CCC1/C(=C/c1cccn1C)C(=O)/C2=C\c1cccn1C	?	-1%	-10%	1%	-50%	-2%
CCc1ccccc1OCC(=O)Nc1ccc(S(=O)(=O)Nc2nc(C)cc(C)n2)cc1	.	.	.	?	-13%	.
CC1=C(C(=O)Nc2ccccc2C)C(c2sccc2C)n2ncnc2N1 (stereo not given)	.	.	.	0%	.	.
O=C(C1CCC(CNS(=O)(=O)c2cccs2)CC1)N1CCN(c2ccc(F)cc2)CC1 (stereo not given)	9.2µM*	-5%	-11%	0%	.	-11%
Cc1ccc(-c2nc(CS(=O)CC(=O)NC(C)CCc3ccccc3)c(C)o2)cc1 (stereo not given)	-24%	-1%	0%	-5%	.	-2%
N#C/C(=C/c1ccc(OCc2ccccc2)cc1)C(=O)NC1CCCCC1	32%	22%	8%	3%	?	25%
COc1ccccc1N1CCN(/N=C/c2cc(OC)c(O)c(OC)c2)CC1	-2%	0%	2%	?	27%	-2%
CCOC(=O)c1ccccc1NC(=O)c1cn(-c2ccc(OC)cc2)c(=O)c2ccccc12	6.5µM*	-5%	-9%	3%	-35%	-1%
CC1=NOC(=O)/C1=C\c1ccc2c(c1)OCO2	?	-4%	?	?	3%	-10%
COc1cc(/C=N/Nc2nc3ccccc3o2)cc(OC)c1O	-4%	8%	15%	15µM*	-6%	1%
O=C(c1nc2ccccn2c1CN1CCCC(c2nc3ccccc3o2)C1)N1CCCC1 (stereo not given)	-14%	2%	-10%	4%	.	-4%
CC1CCC(NC(=O)Cn2cc3c(n2)CCCC3)CC1 (stereo not given)	?	?	7.3µM*	?	26%	?
COc1ccc(-c2csc(N)n2)cc1	?	?	?	15µM*	14µM*	?
CCOC(=O)c1[nH]c(C)c(C(=O)OCC(=O)NC(C)c2ccc(F)cc2)c1C (stereo not given)	-8%	-24%	1%	6%	.	-26%
O=C(Cn1nc(C(=O)O)c2ccccc2c1=O)Nc1cc(Cl)cc(Cl)c1	14%	-3%	0%	-1%	.	1%
COCCC(=O)N1CCc2ccc(NC(=O)c3ccc(C(F)(F)F)cc3)cc2C1	13µM*	-15%	-6%	13µM*	.	-7%
COc1ccc(-c2cc(C(=O)N3CCCCC3C)no2)cc1OC (stereo not given)	.	.	.	-15%	8%	.
COc1ccc(OC)c(C(=O)Cn2nnc(-c3ccc(N4CCOCC4)cc3)n2)c1	?	1%	-7%	9.5µM*	.	0%
O=C(O)c1c2c(nc3ccccc13)/C(=C/c1ccc(O)cc1)CCC2	4%	9%	0%	19µM*	20%	2%

Assay outcomes from PubChem.
